Only a selection was taken, and hits are over-represented in it overall.
T cruzi growth-1 – blocks T. cruzi growth in NIH3T3 culture | T. cruzi beta-gal in NIH3T3, GalScreen luminescence, 90 h | inhibition, % at 8.34 µM | 5.9% of 77,000 active | AID 624255;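 active = mean inhibition above about 93%, with at least 55% of replicates each passing it, limit read from the data, passing the limit was not always enough; inconclusive = only one of those two conditions holds; inactive = neither condition holds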
C diff HTS – C. difficile growth inhibition. 0.25% of 86,000 active. growth activity, negative = inhibition, % at 16 µg/mL (by protocol). Clostridium difficile clinical isolate growth, OD600, 24 h; hits give low values;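 active = mean growth activity at or below -80% and every replicate also at or below -80%; inconclusive = mean at or below -80% but some replicate above -80%; inactive = mean growth activity above -80%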
T cruzi growth-2 – Trypanosoma cruzi proliferation inhibition; AID 651739; shares compounds with T cruzi growth-1; inhibition, % at 8.35 µM; T. cruzi beta-gal in NIH3T3, GalScreen luminescence, 90 h; 72% of 5,600 active;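 active = mean replicate inhibition above about 95% and at least 55% of replicates individually reaching it, limit read from the data; inconclusive = only one of the two criteria is met; inactive = neither criterion is met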
T cruzi growth-3 – Trypanosoma cruzi proliferation inhibition | shares compounds with T cruzi growth-1 | T. cruzi beta-gal in NIH3T3, GalScreen luminescence, 90 h | inhibition, % at 2.09 µM | 21% of 5,600 active;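 active = mean inhibition above about 95%, with at least 55% of replicates also reaching it, limit read from the data; inconclusive = meets just one of the two conditions; inactive = meets neither condition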
3T3 cytotox – cytotoxicity in mouse NIH/3T3 fibroblasts | cytotoxicity (signal decrease), % at 8.35 µM | 14% of 5,600 active | shares compounds with T cruzi growth-1 | NIH/3T3 viability, CellTiter-Glo ATP luminescence, 90 h;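 active = mean signal decrease across replicates above about 35% based on untreated-well scatter, with enough replicates individually passing, limit read from the data; inconclusive = no rule stated though some were filed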
NIH3T3 tox 2 – cytotoxicity in mouse NIH/3T3 fibroblasts | shares compounds with T cruzi growth-1 | NIH/3T3 viability, CellTiter-Glo ATP luminescence, 90 h | inhibition, % at 24.9 µM | 56% of 5,600 active | AID 651744;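 active = mean loss of cell viability signal at or above a set limit, and enough replicates individually reaching it; inconclusive = meets only the mean limit or only the replicate share; inactive = meets neither condition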
Large screens that a line does not name were inactive (follow-up assays come after a bar, where shown).

C[C@H](CO)N1C[C@H](C)[C@@H](CN(C)C(=O)Nc2cccc3ccccc23)OCCCC[C@H](C)Oc2ccc(NS(=O)(=O)c3cccs3)cc2C1=O	T cruzi growth-1 102 | T cruzi growth-2 106 | T cruzi growth-3 inactive | 3T3 cytotox inactive | NIH3T3 tox 2 inactive
COc1ccccc1CNC(=O)C[C@H]1CC[C@H]2[C@@H](COC[C@H](O)CN2Cc2ccccc2)O1	none (no result: T cruzi growth-1)
C[C@@H]1CN([C@@H](C)CO)C(=O)c2cccc(NC(=O)c3ccc(-c4nccs4)cc3)c2O[C@@H]1CN(C)S(C)(=O)=O	none
C[C@H]1CCCCO[C@H](CN(C)Cc2ccc3c(c2)OCO3)[C@@H](C)CN([C@@H](C)CO)C(=O)c2cc(NC(=O)Nc3ccccc3)ccc2O1	none
C[C@@H]1CCCCO[C@@H](CN(C)Cc2ccc(Cl)c(Cl)c2)[C@@H](C)CN([C@@H](C)CO)C(=O)c2cc(NC(=O)Nc3cccc4ccccc34)ccc2O1	T cruzi growth-1 124 | T cruzi growth-2 96 | T cruzi growth-3 103 | 3T3 cytotox inactive | NIH3T3 tox 2 inactive
CCS(=O)(=O)N[C@@H]1C=C[C@H](CC(=O)NCc2ccccn2)O[C@@H]1CO	none (no result: T cruzi growth-1)
C[C@@H]1CCCCO[C@H](CN(C)C(=O)Nc2ccc(F)cc2)[C@@H](C)CN([C@H](C)CO)C(=O)c2cc(NC(=O)Cc3ccccc3)ccc2O1	none
COc1cccc(S(=O)(=O)N(C)C[C@@H]2Oc3ncc(-c4cc5ccccc5o4)cc3C(=O)N([C@H](C)CO)C[C@@H]2C)c1	T cruzi growth-1 108.6 | T cruzi growth-2 103.5 | T cruzi growth-3 inactive | 3T3 cytotox 39.3 | NIH3T3 tox 2 inactive
O=C1CN(Cc2ccc(F)cc2)C[C@@H]2[C@@H](c3ccc(-c4ccccc4F)cc3)[C@@H](CO)N12	none (no result: T cruzi growth-1)
C[C@H](CO)N1C[C@H](C)[C@@H](CN(C)Cc2ccncc2)OCCCC[C@H](C)Oc2ccc(NC(=O)Nc3cccc4ccccc34)cc2C1=O	none
C[C@H]1CN([C@@H](C)CO)S(=O)(=O)c2ccc(-c3cccc(C#N)c3)cc2O[C@H]1CN(C)C(=O)Nc1ccccc1F	T cruzi growth-1 117 | T cruzi growth-2 103 | T cruzi growth-3 inactive | 3T3 cytotox 37 | NIH3T3 tox 2 64
O=S(=O)(c1ccc(F)cc1)N1CC[C@H]2[C@H](CO)Nc3ccc(-c4ccc(F)cc4)cc3[C@H]21	none
C[C@@H]1CCCCO[C@H](CN(C)C(=O)Nc2ccc(F)cc2)[C@H](C)CN([C@H](C)CO)C(=O)c2cc(NC(=O)Cc3ccccc3)ccc2O1	T cruzi growth-1 105 | T cruzi growth-2 111 | T cruzi growth-3 inactive | 3T3 cytotox inactive | NIH3T3 tox 2 inactive
Cc1noc(C)c1NC(=O)Nc1ccc2c(c1)C(=O)N([C@@H](C)CO)C[C@H](C)[C@@H](CN(C)S(=O)(=O)c1ccc(F)cc1)OCCCC[C@@H](C)O2	none
CCCC#Cc1ccc2c(c1)O[C@H](CN(C)Cc1cncnc1)[C@H](C)CN([C@H](C)CO)S2(=O)=O	none
N#C[C@H]1[C@@H](c2ccc(C#Cc3ccc(F)cc3)cc2)[C@H](CO)N1C(=O)Nc1ccc(F)cc1	none
C/C=C/c1ccc([C@@H]2[C@@H](CN(C)C(=O)C3CC3)N(C(=O)C3CC3)[C@H]2CO)cc1	none
C[C@@H]1CN([C@@H](C)CO)C(=O)c2ccccc2-c2ccccc2CO[C@@H]1CN(C)S(=O)(=O)c1ccc(F)cc1	none (no result: C diff HTS)
C[C@H](CO)N1C[C@H](C)[C@@H](CN(C)C(=O)c2cccc(F)c2)Oc2cc(-c3ccncc3)ccc2S1(=O)=O	T cruzi growth-1 110 | T cruzi growth-2 inactive | T cruzi growth-3 inactive | 3T3 cytotox inactive | NIH3T3 tox 2 44
N#C[C@H]1[C@H](c2ccc(-c3ccccc3)cc2)[C@H](CO)N1C(=O)Cc1ccncc1	T cruzi growth-1 102.2 | T cruzi growth-2 109.8 | T cruzi growth-3 inactive | 3T3 cytotox inactive | NIH3T3 tox 2 inconclusive
CN1C(=O)c2cc(NC(=O)Cc3cccs3)ccc2OC[C@H]2O[C@@H](CC(=O)N[C@@H]3CCN(Cc4ccccc4)C3)CC[C@H]21	none
CN1C(=O)c2cc(NC(=O)c3cnccn3)ccc2OC[C@H]2O[C@@H](CC(=O)N[C@H]3CCN(Cc4ccccc4)C3)CC[C@@H]21	none
C[C@@H]1CCCCO[C@H](CN(C)CC2CCCCC2)[C@@H](C)CN([C@H](C)CO)C(=O)c2cc(NC(=O)Nc3cccc4ccccc34)ccc2O1	none
COc1ccc(S(=O)(=O)Nc2cccc3c2O[C@H](CN(C)Cc2ccc(C(=O)O)cc2)[C@@H](C)CN([C@@H](C)CO)C3=O)cc1	none
CCCNC(=O)N1C[C@H](O)COC[C@@H]2O[C@H](CC(=O)NCc3ccc(Cl)c(Cl)c3)CC[C@H]21	none
C[C@H]1CN([C@@H](C)CO)S(=O)(=O)c2ccc(C#CCN(C)C)cc2O[C@H]1CN(C)Cc1ccccc1	T cruzi growth-1 inconclusive | T cruzi growth-2 105.4 | T cruzi growth-3 inactive | 3T3 cytotox inactive | NIH3T3 tox 2 39.4
CC(C)CC#Cc1cnc2c(c1)C(=O)N([C@@H](C)CO)C[C@@H](C)[C@H](CN(C)S(C)(=O)=O)O2	none
C[C@@H]1CN([C@H](C)CO)C(=O)c2cccc(NC(=O)c3cnccn3)c2O[C@@H]1CN(C)Cc1ccc(Cl)c(Cl)c1	none
C[C@H](CO)N1C[C@H](C)[C@H](CN(C)S(=O)(=O)c2ccc(F)cc2)Oc2ccc(NC(=O)c3ccncc3)cc2C1=O	none
C[C@H](CO)N1C[C@H](C)[C@@H](CN(C)Cc2ccc3c(c2)OCO3)Oc2c(NC(=O)c3cnccn3)cccc2C1=O	none
COc1ccccc1CNC(=O)C[C@H]1CC[C@H]2[C@@H](COC[C@H](O)CN2Cc2cccc(-c3ccncc3)c2)O1	T cruzi growth-1 120.1 | T cruzi growth-2 97.5 | T cruzi growth-3 inactive | 3T3 cytotox inactive | NIH3T3 tox 2 inactive
OC[C@@H]1[C@@H](c2ccc(C#CC3(O)CCCC3)cc2)[C@@H]2CN(Cc3ccccc3F)CCCCN12	none
C[C@H]1CN([C@@H](C)CO)C(=O)c2cccc(NC(=O)Nc3ccc(C(F)(F)F)cc3)c2O[C@H]1CN(C)C(=O)Nc1cccc2ccccc12	T cruzi growth-1 101 | T cruzi growth-2 inactive | T cruzi growth-3 112 | 3T3 cytotox 63 | NIH3T3 tox 2 105
CNC[C@@H]1OCCCC[C@H](C)Oc2ccc(NC(=O)NC3CCCCC3)cc2C(=O)N([C@@H](C)CO)C[C@@H]1C	T cruzi growth-1 111 | T cruzi growth-2 inactive | T cruzi growth-3 inactive | 3T3 cytotox inactive | NIH3T3 tox 2 inactive
CN(C)CC(=O)N1[C@H](C(=O)NC2CCC2)[C@@H](CO)[C@@H]2Cn3c(ccc(-c4ccccc4)c3=O)[C@@H]21	T cruzi growth-1 active | T cruzi growth-2 inactive | T cruzi growth-3 inactive | 3T3 cytotox inactive | NIH3T3 tox 2 inactive
CCCC#Cc1ccc2c(c1)O[C@H](CN(C)Cc1cccnc1)[C@H](C)CN([C@H](C)CO)S2(=O)=O	T cruzi growth-1 115 | T cruzi growth-2 106 | T cruzi growth-3 inactive | 3T3 cytotox 53 | NIH3T3 tox 2 31
